The campaign covered roughly 1,400 compounds. About 350 (25%) were called active. Inconclusive results (about 2%) are left out. The rule behind the calls is not given here. Not all results are given here. Measured potencies and affinities stand elsewhere.
experiment: C. difficile growth inhibition, confirmation, 4-point retest (AID 1224921); conditions: Clostridioides difficile clinical isolate growth, OD600, 24 h, hits give low values; at 30 µM unless noted;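 note: plate controls were DMSO wells for no effect and levofloxacin 16 µg/mL wells for full effect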

Max activity, inactive:
Cc1noc(C)c1NC(=O)N[C@H]1CC[C@@H](CC(=O)Nc2ccc(-c3ccccc3)cc2)O[C@H]1CO 12.6%
COc1ccc(NC(=O)Nc2ccc3c(c2)C(=O)N([C@@H](C)CO)C[C@@H](C)[C@H](CN(C)Cc2ccccc2)OCCCC[C@@H](C)O3)cc1 30.9%
CCCC(=O)Nc1ccc2c(c1)C(=O)N(C)C[C@H](OC)[C@@H](C)CN(Cc1ccccc1)[C@H](C)CO2 15.3%
O=C(C[C@@H]1C=C[C@@H](NC(=O)CC2CC2)[C@H](CO)O1)NCc1ccc(-c2ccccc2)cc1 -9.84% [at 0.5 µM]
CO[C@H]1CN(C)C(=O)c2cc(NC(C)=O)ccc2OC[C@H](C)N(CCc2ccccc2)C[C@H]1C 19.8%
CCCN1C[C@H](C)[C@H](OC)CN(C)C(=O)c2cc(NC(=O)c3cccc(F)c3)ccc2OC[C@@H]1C -11.7% [at 1.95 µM]
C=CCOC(=O)[C@H]1[C@@H]2C(=O)O[C@@H](c3ccccc3)[C@@H](c3ccccc3)N2[C@@H](c2ccc(OCCOC(=O)[C@@H]3C[C@@H]4C(=O)N[C@@H](CC(C)C)C(=O)N4[C@@H]3c3cccc(OCCO)c3)cc2)[C@]12C(=O)Nc1ccccc12 24.6%
COc1ccc(-c2ccc([C@H]3[C@@H](C#N)N(C(=O)C4CC4)[C@H]3CO)cc2)cc1 32.9%
C[C@@H]1CN([C@H](C)CO)C(=O)Cc2cc(NC(=O)c3ccncc3)ccc2O[C@@H]1CN(C)Cc1ccc(-c2ccccc2)cc1 47.8% [at 35 µM]
CO[C@H]1CN(C)C(=O)c2ccc(NS(C)(=O)=O)cc2OC[C@@H](C)N(Cc2ccccn2)C[C@H]1C -14.3% [at 8 µM]
COCC(=O)Nc1ccc2c(c1)OC[C@@H](C)N(C(=O)c1ccccc1F)C[C@H](C)[C@H](OC)CN(C)C2=O 7.88%
C[C@@H]1CN([C@H](C)CO)S(=O)(=O)c2ccc(C#CCN(C)C)cc2O[C@H]1CN(C)C(=O)c1ccccc1F 18%
CCCN1C[C@@H](C)[C@@H](OC)CN(C)C(=O)c2cc(NC(=O)c3cccc(F)c3)ccc2OC[C@@H]1C -11.8%
CCCN1C[C@H](C)[C@@H](OC)CN(C)C(=O)c2ccc(NC(=O)CC)cc2OC[C@H]1C 5.45% [at 1.95 µM]
COCC(=O)N1C[C@H](C)[C@@H](OC)CN(C)C(=O)c2cc(NC(=O)NC(C)C)ccc2OC[C@@H]1C 23.4%
C[C@H](CO)N1C[C@H](C)[C@H](CN(C)S(=O)(=O)c2cccc(F)c2)Oc2ncc(C#CCN(C)C)cc2C1=O 8.03%
O=C(C[C@H]1C[C@@H]2c3cc(NC(=O)C4CCC4)ccc3O[C@@H]2[C@@H](CO)O1)NCc1ccc(Cl)cc1 -16.5% [at 0.5 µM]
C[C@@H]1CN([C@H](C)CO)C(=O)c2cccc(NC(=O)c3ccncc3)c2O[C@H]1CN(C)Cc1ccc(-c2ccccc2)cc1 36.1% [at 8 µM]
C[C@H]1CN([C@@H](C)CO)C(=O)c2cccc(NS(C)(=O)=O)c2O[C@@H]1CN(C)Cc1ccccc1 -11.4% [at 0.5 µM]
C[C@@H]1CN([C@@H](C)CO)C(=O)Cc2cc(NC(=O)c3ccncc3)ccc2O[C@H]1CN(C)Cc1ccc(-c2ccccc2)cc1 25.3% [at 8 µM]
C[C@@H]1CN([C@H](C)CO)C(=O)c2cccc(NC(=O)c3ccncc3)c2O[C@H]1CN(C)Cc1ccc(Cl)c(Cl)c1 16.6%
C[C@@H]1CN([C@@H](C)CO)C(=O)c2cccc(NC(=O)c3ccncc3)c2O[C@H]1CN(C)Cc1ccc(-c2ccccc2)cc1 13.2% [at 8 µM]
Cc1cc(C(=O)Nc2cccc3c2O[C@H](CN(C)Cc2ccc(Oc4ccccc4)cc2)[C@@H](C)CN([C@H](C)CO)C3=O)n(C)n1 41%
CO[C@H]1CN(C)C(=O)c2cc(NC(=O)Nc3cccc(F)c3)ccc2OC[C@@H](C)N(C)C[C@@H]1C -17.5%
CO[C@@H]1CN(C)C(=O)c2cc(NS(=O)(=O)c3ccccc3C)ccc2OC[C@@H](C)N(C)C[C@H]1C -6.93% [at 1.95 µM]
CCC(=O)N[C@H]1CC[C@H](CC(=O)NCCN2CCCCC2)O[C@@H]1CO 25.2%
Cc1ccccc1-c1ccc2c(c1)O[C@H](CN(C)Cc1ccncc1)[C@H](C)CN([C@@H](C)CO)S2(=O)=O 25.3%
O=C(C[C@H]1CC[C@H]2[C@@H](COC[C@H](O)CN2S(=O)(=O)c2ccccc2)O1)NCc1ccc(-c2ccccc2)cc1 41.2%
O=C(C[C@@H]1CC[C@@H]2[C@H](COC[C@@H](O)CN2S(=O)(=O)c2ccccc2)O1)NCc1ccc(-c2ccccc2)cc1 25.5%
CC(C)CC#Cc1ccc2c(c1)O[C@@H](CN(C)Cc1cccnc1)[C@H](C)CN([C@H](C)CO)S2(=O)=O 41.5% [at 8 µM]
CC(C)CC#Cc1ccc2c(c1)O[C@H](CN(C)Cc1ccccc1F)[C@H](C)CN([C@@H](C)CO)S2(=O)=O 23.7% [at 8 µM]
CO[C@@H]1CN(C)C(=O)c2ccc(NC(=O)c3ccccn3)cc2OC[C@@H](C)N(C(=O)C2CCC2)C[C@H]1C -10.9% [at 23.5 µM]
CC(C)C(=O)Nc1ccc2c(c1)C(=O)N(C)[C@H]1CC[C@@H](CC(=O)NCc3ccccc3F)O[C@H]1CO2 -11.1% [at 1.95 µM]
C[C@@H]1CN([C@@H](C)CO)S(=O)(=O)c2ccc(C#CC3CCCC3)cc2O[C@H]1CN(C)Cc1cccnc1 15.4%
O=C(N[C@@H]1C=C[C@@H](CC(=O)N2CCc3ccccc3C2)O[C@@H]1CO)C1CC1 15.1%
CC(C)CC#Cc1ccc2c(c1)O[C@H](CN(C)Cc1ccc3c(c1)OCO3)[C@H](C)CN([C@@H](C)CO)S2(=O)=O 27.5%
O=C(C[C@H]1C[C@@H]2c3cc(NC(=O)Nc4ccc(C(F)(F)F)cc4)ccc3O[C@@H]2[C@H](CO)O1)NCc1ccc(Cl)cc1 21.4%
CCCC(=O)Nc1ccc2c(c1)OC[C@H](C)N(CCc1ccccc1)C[C@H](C)[C@@H](OC)CN(C)C2=O 22%
C[C@H]1CN([C@@H](C)CO)C(=O)c2cccc(NC(=O)c3ccc(-c4nccs4)cc3)c2O[C@@H]1CN(C)C(=O)Nc1ccc(C(F)(F)F)cc1 20.3% [at 8 µM]
COc1ccccc1CNC(=O)C[C@H]1C[C@@H]2c3cc(NC(=O)NC4CCCC4)ccc3O[C@@H]2[C@H](CO)O1 -8.77% [at 2.1 µM]
C[C@@H]1CN([C@H](C)CO)C(=O)c2c(c3ccccc3n2C)-c2ccccc2CO[C@@H]1CN(C)Cc1ccncc1 24.2% [at 35 µM]
CCC(CO)Oc1cc(NCc2ccccc2)c2ncn(C(C)C)c2c1 (configuration not stated) -5.47% [at 8 µM]
CCS(=O)(=O)Nc1ccc2c(c1)C(=O)N(C)C[C@H](OC)[C@H](C)CN(CC1CCCC1)[C@@H](C)CO2 11.3%
CC(C)=CCN(C(=O)C#Cc1ccccc1)[C@H](CO)c1ccccc1 14.2% [at 1.95 µM]
C[C@H](CO)N1C[C@H](C)[C@H](CN(C)Cc2ccc(C(F)(F)F)cc2)OCCCC[C@H](C)Oc2ccc(NS(C)(=O)=O)cc2C1=O 5.77% [at 1.95 µM]
CCCC#Cc1ccc2c(c1)O[C@@H](CN(C)Cc1ccncc1)[C@H](C)CN([C@@H](C)CO)S2(=O)=O -9.09% [at 1.95 µM]
CO[C@@H]1CN(C)C(=O)c2ccc(NC(=O)c3nc4ccccc4s3)cc2OC[C@H](C)N(Cc2cccnc2)C[C@H]1C 25.4%
CCCC(O)C#Cc1cnc2c(c1)C(=O)N([C@H](C)CO)C[C@H](C)[C@H](CN(C)Cc1ccncc1)O2 (some centres not stated) 12%
C[C@H](CO)N1C[C@H](C)[C@H](CN(C)C(=O)c2cccc(F)c2)Oc2ncc(C3=CCCCC3)cc2C1=O -6.68% [at 8 µM]
C[C@@H]1CN([C@H](C)CO)C(=O)c2c(c3ccccc3n2C)-c2ccccc2CO[C@@H]1CN(C)S(=O)(=O)CC(F)(F)F 28.3%
Cc1ccccc1S(=O)(=O)NCC[C@@H]1CC[C@@H](NC(=O)Nc2cccc(Cl)c2)[C@@H](CO)O1 23.9%
C[C@H]1CN([C@@H](C)CO)C(=O)Cc2cc(NS(C)(=O)=O)ccc2O[C@@H]1CN(C)Cc1ccccc1 11.3%
COCC(=O)Nc1ccc2c(c1)OC[C@@H](C)N(Cc1cncnc1)C[C@H](C)[C@@H](OC)CN(C)C2=O -8.05% [at 1.95 µM]
C[C@H](CO)N1C[C@H](C)[C@H](CN(C)S(=O)(=O)c2ccsc2)OCc2ccccc2-c2ccccc2C1=O -12.1% [at 0.5 µM]
C[C@H](O)C#Cc1ccc2c(c1)O[C@H](CN(C)CC1CCCCC1)[C@H](C)CN([C@H](C)CO)S2(=O)=O 20.7%
C[C@H]1CN([C@@H](C)CO)C(=O)c2cc(NC(=O)Cc3ccccc3)ccc2O[C@@H]1CN(C)C(=O)Nc1ccccc1 -13.4% [at 0.5 µM]
C[C@H](NC(=O)C[C@H]1C=C[C@@H](NC(=O)CN2CCOCC2)[C@H](CO)O1)c1ccccc1 -8.28% [at 8 µM]
